{"source": "the supplement of paper PMC9844399", "note": "Structures can show the parent of a compound that is named as a salt.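 Note: Hoechst-stained nuclei counted by automated confocal imaging of four fields per well in 384-well plates, with the robust Z-score based on the per-plate DMSO median and robust SD.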"}
{"system": "HeLa", "assay": "nuclear count per well, robust Z-score vs DMSO; higher = more cells (less toxicity)", "details": "10 µM; 6 h"}
{"smiles": "CCNC(=O)CCC/C=C\\C[C@@H]1[C@@H](/C=C/[C@@H](O)CCc2ccccc2)[C@H](O)C[C@@H]1O", "note": "[Bimatoprost]", "nuclear count per well": -0.229}
{"smiles": "COc1cc(NC(C)CCCN)c2ncccc2c1", "note": "(stereo not drawn) [Primaquine Phosphate]", "nuclear count per well": -0.145}
{"smiles": "Clc1ccccc1C(c1ccccc1)(c1ccccc1)n1ccnc1", "note": "[Clotrimazole]", "nuclear count per well": -0.421}
{"smiles": "CCCCC/C=C\\C/C=C\\CC1OC1C/C=C\\CCCC(=O)O", "note": "(stereo not drawn) [8,9-Epoxyeicosatrienoic acid]", "nuclear count per well": 1.06}
{"smiles": "C#CCCCCCCCCCCCCCCCC(=O)O", "note": "[17-Octadecynoic acid]", "nuclear count per well": -0.139}
{"smiles": "Cc1onc(-c2ccccc2)c1C(=O)N[C@@H]1C(=O)N2[C@@H]1SC(C)(C)[C@@H]2C(=O)O", "note": "[Oxacillin sodium salt monohydrate]", "nuclear count per well": 0.042}
{"smiles": "Nc1nc(=O)[nH]cc1F", "note": "[Flucytosine]", "nuclear count per well": 0.644}
{"smiles": "C[C@]12CC[C@@H]3c4ccc(OS(=O)(=O)O)cc4CC[C@H]3[C@@H]1CCC2=O", "note": "[Estropipate]", "nuclear count per well": -0.293}
{"smiles": "Cc1[nH]c2ccccc2c1CCNC(=O)c1ccccc1F", "nuclear count per well": -0.994}
{"smiles": "CC(=O)NC[C@H]1CN(c2ccc(N3CCOCC3)c(F)c2)C(=O)O1", "note": "[Linezolid]", "nuclear count per well": 0.483}
{"smiles": "NC[C@H]1O[C@H](O[C@H]2[C@H](O)[C@@H](O[C@H]3O[C@H](CO)[C@@H](O)[C@H](N)[C@H]3O)[C@H](N)C[C@@H]2N)[C@H](O)[C@@H](O)[C@@H]1O", "note": "[Kanamycin Sulfate]", "nuclear count per well": 0.2}
{"smiles": "CC(CCc1ccccc1)NCC(O)c1ccc(O)c(C(N)=O)c1", "note": "(stereo not drawn)", "nuclear count per well": 0.183}
{"smiles": "CN(C)C(=N)NC(=N)N", "nuclear count per well": 0.367}
{"smiles": "COc1ccc(CCCOC(Cn2ccnc2)c2ccc(OC)cc2)cc1", "note": "(stereo not drawn)", "nuclear count per well": 0.665}
{"smiles": "C=C1O[C@@](CO)(n2cnc3c(N)ncnc32)[C@H](O)[C@@H]1O", "note": "[Decoyinine]", "nuclear count per well": -0.362}
{"smiles": "O=C(NCCCNc1nc(Nc2cccc(CN3CCOCC3)c2)ncc1C1CC1)C1CCC1", "nuclear count per well": -2.72}
{"smiles": "CC(=O)N[C@@H](CSC/C=C(\\C)CC/C=C(\\C)CCC=C(C)C)C(=O)O", "note": "[Acetyl (N)-s-farnesyl-l-cysteine]", "nuclear count per well": -0.988}
{"smiles": "CNC(=O)c1cc(Oc2ccc(NC(=O)Nc3ccc(Cl)c(C(F)(F)F)c3)c(F)c2)ccn1", "note": "[Regorafenib (BAY 73-4506)]", "nuclear count per well": 0.877}
{"smiles": "O=C(O)CCCc1ccccc1", "note": "[Sodium Phenylbutyrate]", "nuclear count per well": -0.0236}
{"smiles": "CC1CNc2c(cccc2S(=O)(=O)N[C@@H](CCCNC(=N)N)C(=O)N2CC[C@@H](C)C[C@@H]2C(=O)O)C1", "note": "(stereo partly drawn) [Argatroban]", "nuclear count per well": 0.652}
{"smiles": "CC(C(=O)O)c1ccc(-c2ccccc2)c(F)c1", "note": "(stereo not drawn) [Flurbiprofen]", "nuclear count per well": 0.165}
{"smiles": "CCCCC(C)(O)C/C=C/[C@H]1[C@H](O)CC(=O)[C@@H]1CCCCCCC(=O)OC", "note": "(mixture of isomers) [Misoprostol]", "nuclear count per well": 0.593}
{"smiles": "COc1cc2nccc(Oc3ccc(NC(=S)NC(=O)c4ccccc4C)cc3)c2cc1OC", "note": "[PDGFR Tyrosine Kinase Inhibitor V]", "nuclear count per well": -0.251}
{"smiles": "Cc1ccc(NC(=O)c2ccc(CN3CCN(C)CC3)cc2)cc1Nc1nccc(-c2cccnc2)n1", "note": "[Imatinib mesylate]", "nuclear count per well": 1.11}
{"smiles": "CN(C)CCc1c[nH]c2ccc(C[C@H]3COC(=O)N3)cc12", "note": "[Zolmitriptan]", "nuclear count per well": -0.0411}
{"smiles": "CC1=NN(c2ccccc2)C(=O)C1", "nuclear count per well": 0.294}
{"smiles": "O=C(O)c1cccnc1", "note": "[Niacin (Known As Vitamin B3, Nicotinic Acid And Vitamin Pp)]", "nuclear count per well": 0.692}
{"smiles": "CCCCCC=CCC=CC=CC=CC(SCC(NC(C)=O)C(=O)O)C(O)CCCC(=O)O", "note": "(stereo not drawn) [N-Acetyl-leukotriene E4]", "nuclear count per well": -0.399}
{"smiles": "COC(=O)CCc1ccc(OCC(O)CNC(C)C)cc1", "note": "(stereo not drawn) [Esmolol]", "nuclear count per well": 0.277}
{"smiles": "N=C(N)N/N=C/c1c(Cl)cccc1Cl", "note": "[Guanabenz Acetate]", "nuclear count per well": 0.289}
{"smiles": "CCCCCOc1ccc(-c2cc(-c3ccc(C(=O)N[C@H]4C[C@@H](O)[C@@H](O)NC(=O)[C@@H]5[C@@H](O)[C@@H](C)CN5C(=O)[C@H]([C@H](O)CC(N)=O)NC(=O)[C@H]([C@H](O)[C@@H](O)c5ccc(O)c(OS(=O)(=O)O)c5)NC(=O)[C@@H]5C[C@@H](O)CN5C(=O)[C@H]([C@@H](C)O)NC4=O)cc3)no2)cc1", "note": "[Micafungin]", "nuclear count per well": -0.967}
{"smiles": "CC1(C)CCC(C)(C)c2cc(C(=O)Nc3ccc(C(=O)O)cc3)ccc21", "nuclear count per well": 1.49}
{"smiles": "COc1cc(/C=C/C(=O)CC(=O)/C=C/c2ccc(O)c(OC)c2)ccc1O", "note": "[Curcumin]", "nuclear count per well": -1.34}
